Reference: PubChem BioAssay (Tox21)
Records with an inconclusive call do not appear. Entries that show only a call come without a potency. Activity calls are given as the source filed them. Unless noted, the call rests on the fitted dose curve; in most records, active means well fitted cell-killing curve with a large enough effect in the repeat runs; inconclusive means weak or mixed curves, or effect the other way; inactive means no such curve, though single readings can be large or run the other way.

Biological target: Progesterone receptor (Homo sapiens) (UniProt P06401)
Sequence (P06401 whole entry, looked up): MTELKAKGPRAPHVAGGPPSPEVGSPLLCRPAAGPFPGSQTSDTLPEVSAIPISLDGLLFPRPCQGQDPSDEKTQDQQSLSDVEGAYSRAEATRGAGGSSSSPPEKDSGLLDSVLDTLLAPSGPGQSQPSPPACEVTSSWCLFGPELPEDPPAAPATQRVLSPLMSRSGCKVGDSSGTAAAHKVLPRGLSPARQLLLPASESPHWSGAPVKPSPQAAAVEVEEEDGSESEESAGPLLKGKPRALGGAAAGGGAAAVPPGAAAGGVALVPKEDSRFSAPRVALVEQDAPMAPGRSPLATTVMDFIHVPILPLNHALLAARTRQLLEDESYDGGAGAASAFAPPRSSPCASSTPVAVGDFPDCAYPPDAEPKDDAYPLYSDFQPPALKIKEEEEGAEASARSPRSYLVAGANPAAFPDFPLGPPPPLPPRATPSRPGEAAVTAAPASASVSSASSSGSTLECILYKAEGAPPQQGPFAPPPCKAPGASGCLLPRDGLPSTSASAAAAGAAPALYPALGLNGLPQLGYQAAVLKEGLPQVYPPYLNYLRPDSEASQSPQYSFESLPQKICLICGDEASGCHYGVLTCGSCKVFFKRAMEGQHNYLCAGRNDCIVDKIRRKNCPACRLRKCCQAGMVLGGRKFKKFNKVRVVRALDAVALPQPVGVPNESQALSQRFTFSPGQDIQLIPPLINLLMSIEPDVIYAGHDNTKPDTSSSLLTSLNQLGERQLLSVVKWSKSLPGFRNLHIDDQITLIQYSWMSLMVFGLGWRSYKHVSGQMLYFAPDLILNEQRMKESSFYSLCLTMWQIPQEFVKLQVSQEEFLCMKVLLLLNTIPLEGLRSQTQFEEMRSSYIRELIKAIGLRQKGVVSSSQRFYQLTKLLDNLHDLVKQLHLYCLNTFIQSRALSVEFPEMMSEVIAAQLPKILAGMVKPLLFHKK
Assay: qHTS assay to identify small molecule antagonists of the progesterone receptor (PR) signaling pathway (AID 1346795; active means well fitted inhibition curve with a large enough effect in the signal ratio in the repeat runs, not every such curve was filed as active; the % refers to the signal ratio)
Conditions: PR-UAS-bla HEK293T, beta-lactamase FRET ratio, 16 h; series mostly up to 92.4 µM
How it was run: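 Fluorescence intensity measured 2 hr after adding beta-lactamase FRET substrate to PR-UAS-bla HEK293T cells that had been co-treated 16 hr with compound and 1 nM R5020 (final concentration) in 2% charcoal-stripped FBS.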
For `CCCCN1C=CN(C)C1`, the activity change, negative = inhibition was 3.82% [at 18.9 µM] (inactive).
In the case of `CCCC(C)C(=O)OCC` (stereo not given), the Potency was “inactive”.
For `C[C@H]1C[C@H]2[C@@H]3CCC4=CC(=O)C=C[C@]4(C)[C@H]3C(=O)C[C@]2(C)[C@@]1(O)C(=O)CO`, the Potency was “inactive”.
With `CC[N+](C)(CC)CCOC(=O)C1c2ccccc2Oc2ccccc21` the Potency was “inactive”.
In the case of `CC(=O)N[C@H]1[C@H]([C@H](O)[C@H](O)CO)OC(C(=O)O)=C[C@@H]1N=C(N)N`, the Potency was “inactive”.
With `O=S(=O)(O)c1cccc2c(S(=O)(=O)O)cccc12` the Potency was “inactive”.
In the case of `NC(=O)N[C@@H](CCC(=O)O)C(=O)O`, the Potency was “inactive”.
With `CNCC(O)c1ccc(O)c(O)c1` (stereo not given) the Potency was “inactive”.
For `[Ca+2]`, the Potency was “inactive”.
With `O=C(O)CC(C(=O)O)S(=O)(=O)O` (stereo not given) the Potency was “inactive”.
For `CC(=O)C1CCCCC1=O` (stereo not given), the Potency was “inactive”.
For `CO[C@@]1(NC(=O)C(C(=O)O)c2ccc(O)cc2)C(=O)N2C(C(=O)O)=C(CSc3nnnn3C)CO[C@@H]21` (stereo not given in full), the Potency was “inactive”.
With `O=S(=O)(O)c1cccc2ccccc12` the Potency was “inactive”.
With `CC[N+](CC)(CC(=O)Nc1c(C)cccc1C)Cc1ccccc1` (tested in a mixture with another compound) the Potency was “inactive”.
In the case of `CN(C)C(=O)Oc1cccc([N+](C)(C)C)c1`, the Potency was “inactive”.
For `CCN[C@@H]1C[C@H](N)[C@@H](OC2OC(CN)=CCC2N)[C@H](O)[C@H]1O[C@H]1OC[C@](C)(O)[C@H](NC)[C@H]1O` (stereo not given in full), the activity change, negative = inhibition was 9.29% [at 0.348 µM] (inactive).
With `O=C(O)CNC(=O)c1ccc(CO)o1` the Potency was “inactive”.
With `CC(C)(C)C(=O)Oc1ccc(S(=O)(=O)Nc2ccccc2C(=O)NCC(=O)O)cc1` the Potency was “inactive”.
With `CN(C)CCN(C)CCN(C)C` the Potency was “inactive”.
In the case of `Cc1c(N)c(=O)n(-c2ccccc2)n1C`, the Potency was “inactive”.
With `NCCCC[C@H](N[C@@H](CCc1ccccc1)C(=O)O)C(=O)N1CCC[C@H]1C(=O)O` the Potency was “inactive”.
In the case of `Nc1ccn([C@@H]2O[C@H](CO)[C@@H](O)C2O)c(=O)n1` (stereo not given in full), the Potency was “inactive”.
With `CC(C(=O)O)c1cccc(Oc2ccccc2)c1` (stereo not given) the Potency was “inactive”.
With `O=C(O)CCCC[P+](c1ccccc1)(c1ccccc1)c1ccccc1` the Potency was “inactive”.
In the case of `CCCCCCCCCCCCCCCCCCO`, the Potency was “inactive”.
With `CC12CCC(C(=O)C1=O)C2(C)C` (stereo not given) the Potency was “inactive”.
For `C[N+]1(C)CCCC(OC(=O)C(O)(c2ccccc2)c2ccccc2)C1` (stereo not given), the Potency was “inactive”.
With `NCCCC(N)(C(=O)O)C(F)F` (stereo not given) the Potency was “inactive”.
For `Cc1coc2ccccc2c1=O`, the Potency was “inactive”.
For `CC(C)COC(=O)c1ccc(N)cc1`, the Potency was “inactive”.
In the case of `CN1[C@@H]2CC[C@H]1CC(OC(=O)C(O)c1ccccc1)C2` (stereo not given in full), the Potency was “inactive”.

Test system: not listed separately
Assay: qHTS assay to identify small molecule antagonists of the progesterone receptor (PR) signaling pathway - cell viability counter screen (AID 1346798); further: nearly all actives have a fitted effect of over 50% in size; further: potency means the concentration at half of the fitted maximal effect
Conditions: PR-UAS-bla HEK293T viability, CellTiter-Glo luminescence, 16 h; series mostly up to 92.4 µM
How it was run: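 CellTiter-Glo luminescence; PR-UAS-bla HEK293T, 3,000 cells/well; compound + R5020, 16 hr, 37C/5% CO2; 30 min RT before read.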
In the case of `CCCCN1C=CN(C)C1`, the activity change, negative = cytotoxicity was -2.54% [at 18.9 µM] (inactive).
With `CCCC(C)C(=O)OCC` (stereo not given) the Potency was “inactive”.
For `C[C@H]1C[C@H]2[C@@H]3CCC4=CC(=O)C=C[C@]4(C)[C@H]3C(=O)C[C@]2(C)[C@@]1(O)C(=O)CO`, the Potency was “inactive”.
In the case of `CC[N+](C)(CC)CCOC(=O)C1c2ccccc2Oc2ccccc21`, the Potency was “inactive”.
With `CC(=O)N[C@H]1[C@H]([C@H](O)[C@H](O)CO)OC(C(=O)O)=C[C@@H]1N=C(N)N` the Potency was “inactive”.
In the case of `CCOc1ccc2nc(S(N)(=O)=O)sc2c1`, the Potency was “inactive”.
In the case of `NC(=O)N[C@@H](CCC(=O)O)C(=O)O`, the Potency was “inactive”.
With `CNCC(O)c1ccc(O)c(O)c1` (stereo not given) the Potency was “inactive”.
With `[Ca+2]` the Potency was “inactive”.
For `Nc1ccccn1`, the Potency was “inactive”.
In the case of `CC(=O)C1CCCCC1=O` (stereo not given), the Potency was “inactive”.
With `CO[C@@]1(NC(=O)C(C(=O)O)c2ccc(O)cc2)C(=O)N2C(C(=O)O)=C(CSc3nnnn3C)CO[C@@H]21` (stereo not given in full) the Potency was “inactive”.
With `O=S(=O)(O)c1cccc2ccccc12` the Potency was “inactive”.
For `CC[N+](CC)(CC(=O)Nc1c(C)cccc1C)Cc1ccccc1` (tested in a mixture with another compound), the Potency was “inactive”.
With `CN(C)C(=O)Oc1cccc([N+](C)(C)C)c1` the Potency was “inactive”.
For `CCN[C@@H]1C[C@H](N)[C@@H](OC2OC(CN)=CCC2N)[C@H](O)[C@H]1O[C@H]1OC[C@](C)(O)[C@H](NC)[C@H]1O` (stereo not given in full), the activity change, negative = cytotoxicity was 4.73% [at 0.348 µM] (inactive).
For `O=C(O)CNC(=O)c1ccc(CO)o1`, the Potency was “inactive”.
With `CC(C)(C)C(=O)Oc1ccc(S(=O)(=O)Nc2ccccc2C(=O)NCC(=O)O)cc1` the Potency was “inactive”.
For `CN(C)CCN(C)CCN(C)C`, the Potency was “inactive”.
In the case of `Cc1c(N)c(=O)n(-c2ccccc2)n1C`, the Potency was “inactive”.
With `NCCCC[C@H](N[C@@H](CCc1ccccc1)C(=O)O)C(=O)N1CCC[C@H]1C(=O)O` the Potency was “inactive”.
With `Nc1ccn([C@@H]2O[C@H](CO)[C@@H](O)C2O)c(=O)n1` (stereo not given in full) the Potency was “inactive”.
In the case of `CC(C(=O)O)c1cccc(Oc2ccccc2)c1` (stereo not given), the Potency was “inactive”.
In the case of `O=C(O)CCCC[P+](c1ccccc1)(c1ccccc1)c1ccccc1`, the Potency was “inactive”.
For `COc1cc(C)nc(-n2nc(C)cc2OC)n1`, the Potency was 11.9 µM (active).
For `CCCCCCCCCCCCCCCCCCO`, the Potency was “inactive”.
In the case of `CC12CCC(C(=O)C1=O)C2(C)C` (stereo not given), the Potency was “inactive”.
In the case of `Cc1ccc(C(=O)c2ccc(CC(=O)O)n2C)cc1`, the Potency was “inactive”.
With `C[N+]1(C)CCCC(OC(=O)C(O)(c2ccccc2)c2ccccc2)C1` (stereo not given) the Potency was “inactive”.
In the case of `CCCCCCCCCCCCCCC(=O)O`, the Potency was “inactive”.
In the case of `NCCCC(N)(C(=O)O)C(F)F` (stereo not given), the Potency was “inactive”.
With `Cc1coc2ccccc2c1=O` the Potency was “inactive”.
For `CC(C)COC(=O)c1ccc(N)cc1`, the Potency was “inactive”.
In the case of `CN1[C@@H]2CC[C@H]1CC(OC(=O)C(O)c1ccccc1)C2` (stereo not given in full), the Potency was “inactive”.
